Laboratory results from PubChem BioAssay (EPA / NIEHS).
Inconclusive results are not listed. Activity calls are given as the source filed them. Rule for the calls, unless noted: active = hit-call score of the fitted dose curve at least 0.9, where 1 is the maximum; inactive = score below 0.9.

Tests used:
[1] = BSK_BT_PBMCCytotoxicity: PBMC Cytotoxicity Assessment in the BioMAP Diversity Plus: BT Assay (AID 2284225); details: primary human B cells with PBMC;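 note: PBMC viability measured by Alamar Blue dye reduction fluorescence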
Procedure, shortened: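 Viability by Alamar Blue reduction (6 h, ex/em 546/580 nm) after 90 h culture of SEB/TSST-1-activated PBMC (20 ng/mL each) given compound 1 h before activation. DMSO served as baseline for curve fitting.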

[2] = read-out: Secreted IgG (sIgG), gene 3500; assay: BSK_BT_sIgG: BioMAP Diversity Plus: BT Assay for Secreted IgG (sIgG) Biomarker Activity (AID 2284226); details: primary human B cells with PBMC
Procedure, shortened: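 Cells (B cells with peripheral blood mononuclear cells) are dosed, cultured 24 h, then supernatant IgG is measured by ELISA. DMSO serves as negative control; curves are fitted for signal increase.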

[3] = BSK_BT_Bcell_Proliferation: Viability Assessment in the BioMAP Diversity Plus: BT Assay for B cell Proliferation (AID 2284227); details: primary human B cells with PBMC
Procedure, shortened: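 Human B cells co-cultured with PBMC were dosed with test chemicals and relative cell number was quantified by SRB staining at 72 h. Cells were fixed in 10% TCA, stained with 0.1% SRB and read at 560 nm. Activity was fitted in the positive direction against DMSO.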

[4] = read-out: Interleukin 6 (IL6), IL6 (gene 3569); assay: BSK_BT_xIL6: BioMAP Diversity Plus: BT Assay for Interleukin 6 (IL6) Biomarker Activity (AID 2284228); details: primary human B cells with PBMC
Procedure, shortened: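 B cells and peripheral blood mononuclear cells (human primary co-culture) were dosed with chemical, and after 24 h IL-6 released into the medium was measured by Luminex xMAP. Responses were analysed as gain of signal over DMSO control.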

[5] = read-out: Interleukin 17A (IL17A), IL17A (gene 3605); assay: BSK_BT_xIL17A: BioMAP Diversity Plus: BT Assay for Interleukin 17A (IL17A) Biomarker Activity (AID 2284229); details: primary human B cells with PBMC
Procedure, shortened: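 Secreted IL-17A was the measured endpoint, read by Luminex xMAP multiplex in supernatants of a human B cell/PBMC co-culture harvested 24 h after chemical dosing. Signal increase relative to DMSO defined activity.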

[6] = read-out: Tumor necrosis factor (Homo sapiens) (UniProt P01375); assay: BSK_BT_xTNFa: BioMAP Diversity Plus: BT Assay for Tumor necrosis factor alpha (TNF-alpha) Biomarker Activity (AID 2284230); details: primary human B cells with PBMC
Procedure, shortened: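 B cells with PBMC in co-culture, dosed and sampled at 24 h; secreted TNF-alpha measured by Luminex xMAP bead assay. Activity fitted in the gain direction against DMSO as negative control and baseline.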

[7] = CCTE_Mundy_HCI_hN2_NOG_NeuronCount: CCTE's Neurite Outgrowth Assay in human hN2 cells for Neuron Count, Mundy Lab (AID 2284221; active = hit-call score of the fitted dose curve at least 0.9, where 1 is the maximum)
Procedure, shortened: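 Read-out is the number of betaIII-tubulin-positive neurons imaged by automated high-content analysis, with DMSO as negative control.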

[8] = CCTE_Mundy_HCI_Cortical_Synap_Neur_Matur_NeuriteCount: CCTE's Synaptogenesis and Neurite Maturation Assay in rat cortical cells for Neurite Count, Mundy Lab (AID 2284222);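 note: exposure from day 7 to day 12 in vitro with readout at day 12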
Procedure: CCTE_Mundy_HCI_Cortical_Synap&Neurite_Matur is a multiplexed, cell-based-readout assay that uses rat primary cortical cells with measurements taken at 288.33 hours after chemical dosing in a microplate: 96-well plate.CCTE_Mundy_HCI_Cortical_Synap_Neur_Matur_NeuriteCount is one of eight components of the CCTE_Mundy_HCI_Cortical_Synap&Neurite_Matur assay. It measures synaptogenesis and neurite maturation related to number of neurites using High Content Imaging of fluorescently labelled markers.[…] Using a type of morphology reporter, loss -of-signal activity can be used to understand developmental effects.
Cells are plated onto 96 well plates and allowed 2 hr for attachment to the substrate. At days in vitro (DIV) 5, Cytosine Arabinoside (AraC) is added to arrest glial cell growth. Chemicals are dosed and a media change is performed at DIV 7 of differentiation and is continued through DIV 12 when the experiment is terminated. Cells are fixed with […] and Hoechst Dye. Cells are stained using Millipore Mouse anti-MAP2MAB3418 (1:800) and Millipore Rabbit anti-Synaptophysinsc-1750 (1:250) primary antibodies and Alexa Fluor-488 goat anti-mouse and AlexaFluor-546 goat anti-rabbit secondary antibodies to label neuronal cell nuclei, synapses and neurites. A Cellomics ArrayScan VTi HCS Reader is used for automated image acquisition and analysis of neurite outgrowth.

[9] = CCTE_Mundy_HCI_Cortical_Synap_Neur_Matur_CellBodySpotCount: CCTE's Synaptogenesis and Neurite Maturation Assay in rat cortical cells for Cell Body Spot Count, Mundy Lab (AID 2284223)
Procedure, shortened: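 Rat cortical neurons; AraC @ DIV 5; dose + media change DIV 7; fix DIV 12; anti-MAP2/anti-synaptophysin IF, Hoechst; HCI count of soma synaptophysin puncta/neuron; DMSO = negative control.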

[10] = CCTE_Mundy_HCI_hNP1_Pro_ResponderAvgInten: CCTE's Proliferation Assay in human neuroprogenitor cells, Mundy Lab (AID 2284224; active = hit-call score of the fitted dose curve at least 0.9, where 1 is the maximum)
Procedure: CCTE_Mundy_HCI_hNP1_Pro is a multiplexed, cell-based-readout assay that uses neural stem cells derived from a neuroepithelial cell lineage of WA09 embryonic cells with measurements taken at 26.25 hours after chemical dosing in a microplate: 96-well plate.CCTE_Mundy_HCI_hNP1_Pro_ResponderAvgInten is one of three components of the CCTE_Mundy_HCI_hNP1_Pro assay. It measures proliferation related to percentage of BrdU positive cells using High Content Imaging of fluorescently labelled markers.Data from the assay component CCTE_Mundy_HCI_hNP1_Pro_ResponderAvgInten was analyzed at the endpoint CCTE_Mundy_HCI_hNP1_Pro_ResponderAvgInten in the positive analysis fitting direction relative to DMSO as the negative control and baseline of activity. Using a type of growth reporter, loss -of-signal activity can be used to understand viability effects.
Human neural progenitor cells (hNP1) were obtained as cryopreserved cells from ArunA Biomedical, Athens Georgia. Cells are plated on pre-coated poly-L-ornithine/laminin clear bottom and opaque 96 well plates (day 0). Plates are placed in a 37 °C, 5% CO2 incubator for 40 to 44 hours at which time plates are removed from the incubator and 10 uL of a freshly made chemical solution is added to each well. Twenty hours after the addition of the chemicals, the clear plates are removed from the incubator and 11 uL of a BrdU solution is added to each well. The plates are returned to the incubator for four hours. After four hours, the plates are fixed with a 4% paraformaldehyde solution.

Measured: AC50

Tumor necrosis factor (Homo sapiens), sequence (P01375 whole entry, looked up): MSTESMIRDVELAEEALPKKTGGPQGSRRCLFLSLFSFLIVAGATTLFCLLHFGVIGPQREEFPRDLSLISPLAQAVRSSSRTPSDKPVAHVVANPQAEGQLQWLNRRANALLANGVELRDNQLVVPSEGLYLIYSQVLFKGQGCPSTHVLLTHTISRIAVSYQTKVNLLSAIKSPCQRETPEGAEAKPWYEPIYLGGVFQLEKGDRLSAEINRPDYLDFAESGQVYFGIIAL

c1ccc(Oc2ccccc2)cc1
inactive: [1] | [2] | [3] | [4] | [5] | [6]

CSCCC=O
inactive: [1] | [2] | [3] | [4] | [5] | [6]

O=C1OC2(c3ccccc31)c1ccc(O)c(Br)c1Oc1c2ccc(O)c1Br
inactive: [1] | [2] | [3] | [4] | [5] | [6]

CS(=O)(=O)c1ccc(C2=C(c3ccccc3)C(=O)OC2)cc1
inactive: [1] | [2] | [3] | [4] | [5] | [6]

C[C@@H]1CCN(C(=O)[C@H](CCCN=C(N)N)NS(=O)(=O)c2cccc3c2NC[C@H](C)C3)[C@@H](C(=O)O)C1
inactive: [1] | [2] | [3] | [4] | [5] | [6]

CCC(C)c1cc([N+](=O)[O-])cc([N+](=O)[O-])c1OC(=O)OC(C)C (stereo not given)
active: [1] 20 µM | [2] 11.1 µM | [3] 26.7 µM | [4] 30.4 µM | [5] 30.7 µM | [6] 33.5 µM

CCCCN(CCCC)C(=O)N(CCCC)CCCC
active: [1] 32.8 µM | [2] 14.6 µM | [3] 31.4 µM | [4] 29 µM | [5] 14.5 µM | [6] 30.3 µM

CN(C)C(=O)Nc1ccc(Oc2ccc(Cl)cc2)cc1
inactive: [1] | [3] | [4] | [5] | [6]
active: [2] 20 µM

Oc1c(Cl)cc(Cl)c(Cl)c1Cc1c(O)c(Cl)cc(Cl)c1Cl
active: [7] 1.4 µM | [9] 9.92 µM | [1] 20 µM | [2] 0.993 µM | [3] 12.6 µM | [5] 2.48 µM | [6] 15.2 µM
inactive: [8] | [10] | [4]

IC(I)I
inactive: [1] | [2] | [3] | [4] | [5] | [6]

COCCc1ccc(OCC(O)CNC(C)C)cc1 (stereo not given)
inactive: [8] | [9]

COCCOCCOCCO
inactive: [8] | [9] | [10]

CCN(CC)C(=O)N(CC)CC
inactive: [1] | [2] | [3] | [4] | [5] | [6]

CC(=O)Nc1ccc(C(=O)CCl)cc1
active: [1] 5.36 µM | [2] 2.21 µM | [3] 5.39 µM | [4] 3.46 µM | [5] 2.25 µM | [6] 8.47 µM

CN(C)C(=S)SC(=S)N(C)C
active: [1] 0.396 µM | [2] 0.244 µM | [3] 0.436 µM | [4] 0.6 µM | [5] 0.367 µM | [6] 0.504 µM

O=C1OC[C@H](Cc2cccc(O)c2)[C@H]1Cc1cccc(O)c1
inactive: [1] | [2] | [3] | [4] | [5] | [6]

c1ccc2cc(Nc3ccc(Nc4ccc5ccccc5c4)cc3)ccc2c1
active: [4] 1.12 µM
inactive: [1] | [2] | [3] | [5] | [6]

C=C(C)C(=O)OCCOCCOCCOCCOC(=O)C(=C)C
inactive: [1] | [3] | [4] | [5] | [6]
active: [2] 20 µM

Cc1cc(CCC(=O)OCCOCCOCCOC(=O)CCc2cc(C)c(O)c(C(C)(C)C)c2)cc(C(C)(C)C)c1O
inactive: [1] | [2] | [3] | [4] | [5] | [6]

CN(C)CCOC(C)(c1ccccc1)c1ccccn1 (stereo not given)
inactive: [8] | [9] | [10]

CN(c1nccc(=O)[nH]1)C1CCN(c2nc3ccccc3n2Cc2ccc(F)cc2)CC1
active: [2] 14.6 µM
inactive: [1] | [3] | [4] | [5] | [6]

C=C(C)C(=O)OCC(CC)(COC(=O)C(=C)C)COC(=O)C(=C)C
active: [2] 3.08 µM | [3] 25.5 µM | [4] 19.7 µM | [6] 19.7 µM
inactive: [1] | [5]

CC(C=O)Cc1ccc(C(C)(C)C)cc1 (stereo not given)
inactive: [1] | [2] | [3] | [4] | [5] | [6]

COc1cc(Cl)c(OC)cc1N
inactive: [1] | [2] | [3] | [4] | [5] | [6]

CC(C)(N=C=O)c1cccc(C(C)(C)N=C=O)c1
inactive: [1] | [2] | [3] | [4] | [5] | [6]

CC=Cc1ccc(OCC)c(O)c1
active: [2] 12.9 µM
inactive: [1] | [3] | [4] | [5] | [6]

CCCCCC(C=O)=Cc1ccccc1
active: [2] 26.9 µM
inactive: [1] | [3] | [4] | [5] | [6]

O=C1c2ccccc2C(=O)c2c(O)ccc(O)c21
inactive: [5]
active: [1] 11 µM | [2] 0.36 µM | [3] 11.8 µM | [4] 0.0172 µM | [6] 11 µM

c1ccc(CCc2ccccc2)cc1
inactive: [1] | [2] | [3] | [4] | [5] | [6]

CCCCOC(=O)CCCCCCCC(=O)OCCCC
inactive: [1] | [2] | [3] | [4] | [5] | [6]

C=C(C)[C@H]1CC=C(C)C(=O)C1
inactive: [1] | [2] | [3] | [4] | [5] | [6]

CC(=O)C1(C)CC2=C(CCCC2(C)C)CC1C (stereo not given)
active: [1] 31.9 µM | [2] 28.8 µM | [3] 34.7 µM | [4] 28.5 µM | [5] 26 µM | [6] 30.3 µM

COc1ccc(CCN2CCC(Nc3nc4ccccc4n3Cc3ccc(F)cc3)CC2)cc1
active: [1] 7.27 µM | [2] 3.17 µM | [3] 5.84 µM | [4] 3.52 µM | [5] 3.17 µM | [6] 7.19 µM

C1=CC2C3C=CC(C3)C2C1 (stereo not given)
inactive: [1] | [2] | [3] | [4] | [5] | [6]

CC(=O)c1c(C)c([N+](=O)[O-])c(C(C)(C)C)c([N+](=O)[O-])c1C
active: [2] 30.5 µM
inactive: [1] | [3] | [4] | [5] | [6]

CCCCCCCCCCCCCCCC(=O)OC/C=C(C)/C=C/C=C(C)/C=C/C1=C(C)CCCC1(C)C
active: [2] 20 µM | [4] 31.2 µM
inactive: [1] | [3] | [5] | [6]

CC1(C)C2=CCCC(C)(C)[C@]23CC[C@H]1C3
inactive: [1] | [3] | [4] | [5] | [6]
active: [2] 20 µM

C=C(C)C(=O)OCCOCCOCCOC(=O)C(=C)C
inactive: [1] | [2] | [3] | [4] | [5] | [6]

CC(C)(C)CC(C)(C)c1ccc(OCCOCC[N+](C)(C)Cc2ccccc2)cc1
active: [1] 8.02 µM | [2] 1.57 µM | [3] 5 µM | [5] 8.48 µM | [6] 5 µM
inactive: [4]

Clc1cc(Cl)c(-c2c(Cl)c(Cl)cc(Cl)c2Cl)cc1Cl
inactive: [1] | [2] | [3] | [4] | [5] | [6]

COc1ccc(OC)c(N=Nc2c(O)ccc3ccccc23)c1
inactive: [1] | [3] | [4] | [5] | [6]
active: [2] 9.86 µM
